# Tau fil binding: binds recombinant human tau filaments; Potency, µM (series often up to 57.1 µM), without a hit: top-dose activity change, negative = inhibition; AID 596; P10636; 71,000 compounds, 2% hits; recombinant tau filaments, thioflavin S fluorescence, 15 h; filaments grown with octadecylsulfate alongside compound;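 note: % is set by controls: 0 for no effect and ±100 for the full control effect; actives lower thioflavin S fluorescence by blocking filaments or displacing dye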
#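 His-tagged recombinant human tau (exons 2, 3, 10; 1 uM final) fibrillized with 30 uM sodium octadecylsulfate, 15 h at 37 C, in pH 7.4 HEPES buffer with 10 uM thioflavine S and 5 mM DTT. Reduced ThS fluorescence (450/510 nm) marks activity.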
# PK Bst: alters activity of Bacillus stearothermophilus pyruvate kinase; purified pyruvate kinase, luminescence ATP production; ribose 5-phosphate activator present at AC10; Potency, µM; 51,000 compounds, 1.2% hits; AID 361; in the data active = potency below about 11 µM; inconclusive = mostly about 12 µM to 25 µM;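 the screen sought inhibitors and activators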;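 note: scaled between full activation by ribose 5 phosphate and full inhibition by luteolin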
# Luciferase inh: inhibitors of firefly luciferase. P08659. purified firefly luciferase, luminescence, 8 min. Potency, µM (titrated, usually from 57.1 µM), inactives show at the top dose activity change, negative = inhibition, most hits filed as inhibitors. 72,000 compounds, 2.2% hits; note: % is set by controls: 0 for no effect and ±100 for the full control effect; nearly all actives have a fitted effect of over 40% in size
# Target sequence (P08659 whole entry, looked up): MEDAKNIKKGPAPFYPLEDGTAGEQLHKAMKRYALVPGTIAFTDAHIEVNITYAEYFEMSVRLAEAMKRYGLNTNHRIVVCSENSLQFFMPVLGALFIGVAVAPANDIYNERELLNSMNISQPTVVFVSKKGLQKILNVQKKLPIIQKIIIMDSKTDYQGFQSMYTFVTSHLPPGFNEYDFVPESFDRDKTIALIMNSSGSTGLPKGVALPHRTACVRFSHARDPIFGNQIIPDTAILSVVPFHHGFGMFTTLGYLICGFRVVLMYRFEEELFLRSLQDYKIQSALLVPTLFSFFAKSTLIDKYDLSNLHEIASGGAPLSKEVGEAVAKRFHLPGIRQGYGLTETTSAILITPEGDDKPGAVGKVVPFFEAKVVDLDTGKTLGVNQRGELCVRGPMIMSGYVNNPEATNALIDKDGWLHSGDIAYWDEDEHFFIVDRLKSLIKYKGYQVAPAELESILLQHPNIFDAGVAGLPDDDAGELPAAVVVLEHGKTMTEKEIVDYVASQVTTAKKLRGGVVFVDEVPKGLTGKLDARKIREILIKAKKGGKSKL
#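 Inhibition of light generation by firefly luciferase from ATP and luciferin was profiled with concentration-response curves per sample, ATP held at 10 uM within the enzyme's linear range. Plates were read by luminescence after an 8-minute ambient incubation.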
# Caspase-7 inhib: blocks human caspase-7 allosterically or competitively. P55210. recombinant caspase-7, Ac-DEVD-AFC fluorescence rate. Potency, µM (highest dose often 57.5 µM), without a hit: top-dose activity change, negative = inhibition, actives largely listed as inhibitors. 75,000 compounds, 0.02% hits. AID 889; active = well fitted inhibition curve with a large enough effect in the main read-out, with a control signal flat, not every such curve was filed as active; inconclusive = small, poorly fitted or top-dose-only effect, or a change in a side signal; note: % of control where 0% means no effect
# Caspase-1 inhib: blocks human caspase-1 allosterically or competitively. Caspase-1 enzyme, Ac-WEHD-AFC fluorogenic rate. 75,000 compounds, 0.03% hits. Potency, µM (series often up to 57.5 µM), for inactives: at the highest dose activity change, negative = inhibition, actives largely listed as inhibitors. P29466. AID 900;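 note: plate controls were vehicle for no effect and no substrate for full effect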
# * hit, by the source's call; i = inactive; ? = inconclusive; . = no result shown; [ ] = another dose, or the depositor's remark. Sampled rows, rich in hits. Any-hit rate of the full collection: about 4%. Unless noted, calls come from the whole dose curve; as a rule, active = well fitted curve in the direction sought with a large enough effect; inconclusive = small, poorly fitted or top-dose-only effect, or another doubt; inactive = no such curve, though single readings can be large; an effect the other way counts as inactive or inconclusive. Potency is the fitted concentration of half-maximal effect.
SMILES,Tau fil binding,PK Bst,Luciferase inh,Caspase-7 inhib,Caspase-1 inhib
COc1ccc(C)cc1NC(=O)C1CCCN1S(=O)(=O)c1ccc2c(c1)CCC(=O)N2 (centres undefined),25µM*,.,-3%,-2%,-1%
Cc1ccc(-c2cnc(-c3ccncc3)o2)cc1,21%[11.4 µM],.,13µM*,-7%,-15%
Cc1oc(/N=C/c2ccccc2O)c(C#N)c1C,-10%,.,-1%,-8%,-9%
CCC(=O)c1ccc(OCC(=O)O)cc1,1%,>57,-5%,-1%,0%
CC1(c2ccc3noc(-c4ccc(Cl)cc4)c3c2)OCCO1,?,?,-2%,-7%,-7%
Cc1ccc(C2NC(=O)NC3=C2CCc2ccccc23)cc1 (centres undefined),20µM*,?,13µM*,?,.
CCCS(=O)(=O)NCc1cn2cccc(C)c2n1,7%,>57,0%,-1%,-2%
O=c1c2ccccc2nc2c3ccccc3c3nncn3n12,-1%,0.9*,2%,-2%,3%
COC(=O)c1cccc(Nc2cc(C)nc(-c3ccccc3O)n2)c1,.,>26,-2%[25.5 µM],.,.
O=C(O)CCC/C=C\C[C@H]1[C@@H](/C=C\[C@@H](O)C2Cc3ccccc3C2)[C@H](F)C[C@H]1O,2%,.,6%,.,.
O=C(/C=C/Nc1ccc(F)c(Cl)c1)c1ccco1,-10%,i,16µM*,-22%,-13%
COc1ccc(-c2nnc(-c3cccs3)o2)cc1OC,18%,.,13µM*,0%,-1%
C[N+](C)(C)/N=C\c1ccc(O)c(O)c1,7%[11.4 µM],.,2%[11.4 µM],1%[11.5 µM],-1%[11.5 µM]
CCN(CCO)C[C@H]1CCC[C@H]2CCCC[C@@H]21,-6%[11.4 µM],.,1%[11.4 µM],0%[11.5 µM],-2%[11.5 µM]
N#CC1=C(N)NC(SCc2ccccc2)=C(C#N)C12CCCCC2,-6%[11.4 µM],.,-1%,-3%,-3%
O=C(CSc1ccc2nnc(-c3ccccc3)n2n1)N1CCN(c2ccccc2)CC1,1.6µM*,.,1%,1%,4%
O=C1CSC(=S)N1/N=C\c1ccc(Cl)c([N+](=O)[O-])c1,4µM*,.,3%[11.4 µM],-12%[11.5 µM],2%[11.5 µM]
CCCCOc1ccc(C(=O)O)cc1,-2%,>57,2%,6%,0%
COC(=O)Cn1ncc2c(C)n(Cc3ccccc3)c(C)c2c1=O,-1%,.,20µM*,-1%,3%
CC(C)N=c1cc2n(-c3ccc(Cl)cc3)c3ccccc3nc-2cc1Nc1ccc(Cl)cc1,0.13µM*,>26,-3%[25.5 µM],-3%[25.7 µM],-4%[25.7 µM]
O=C(Nc1scc(-c2ccccc2)c1C(=O)O)c1ccco1,-6%,.,-9%,0%,-2%
CCN(CC)CC(=O)Nc1ccc2c(c1)Nc1ccccc1CC2,13µM*,>57,-5%,0%,-3%
COc1ccc(Cl)c(N2CCN(CCCNC(=O)Nc3ccc(C)cc3)CC2)c1,16µM*,>57,1%,-1%,-1%
COc1ccc(-c2cc(=O)c3ccccc3s2)cc1,25µM*,0.88*,16µM*,6%,-3%
CCOc1ccc(C(=O)COC(=O)CC)cc1,-3%,.,16µM*,0%,0%
SMILES,Tau fil binding,PK Bst,Luciferase inh,Caspase-7 inhib,Caspase-1 inhib
CC(C)Oc1ccc2c(=O)c(-c3ccccc3)coc2c1,.,i,5µM*,.,.
O=C(Nc1ccc2c(c1)OCCO2)c1ccc2nccnc2c1,-5%,?,10µM*,-1%,2%
Cc1cc(C)nc(SCC(=O)c2cc3ccccc3oc2=O)n1,-18%,>57,0%,0%,-1%
Cc1noc(C)c1C(=O)N1CCC2(CCCN(C(=O)NC(C)C)C2)CC1,-14%,.,2%[11.4 µM],0%,-1%
CCNc1oc(-c2cccc3ccccc23)nc1C#N,72%,>57,-7%,?,.
COc1cccc(-c2nc(=S)c3c(n2Cc2ccco2)CCCC3)c1,16µM*,>57,-4%,-1%,-4%
Cc1cc(=O)n2[nH]c(-c3ccc(Cl)cc3)cc2n1,1%,?,16µM*,-7%,-1%
COc1c(CC(=O)c2cc3c(cc2O)OC(C)(C)C(O)C3)ccc2c1C=CC(C)(C)O2 (centres undefined),.,.,.,-1%,-2%
CCNc1nc(C)nc2c1oc1ccccc12,-19%,>57,1%,0%,-1%
CCN(CC)[C@@H](C)C(=O)N1c2ccccc2Sc2ccccc21,-7%,.,1%,.,.
Nc1ccccc1C(=O)/C=C\c1ccc2c(c1)OCO2,.,.,3.2µM*,-4%[11.5 µM],-2%[11.5 µM]
S=C(c1ccc(-c2ccccc2Cl)o1)N1CCOCC1,16µM*,.,16µM*,-2%,-3%
COc1ccc(-c2nnc(Nc3nc4c(OC)cccc4s3)o2)c(OC)c1,489%,>57,13µM*,0%,-3%
O=C(OC1CCCCC1)c1ccc2c(c1)C1C=CCC1C(C(=O)O)N2 (centres undefined),0.63µM*,>57,.,?,-17%

# From PubChem BioAssay
